Assay outcomes from PubChem.
Shown are actives, neighbours in structure and some others; about 19% of the full set was active somewhere.
HT1080 IDH1KD tx – HT-1080 IDH1 knockdown cell toxicity (counter line); AID 686971; HT-1080 IDH1 knockdown viability, ATP luminescence, 48 h; 360,000 compounds, 2% hits; Potency, µM (top dose mostly 46.1 µM), inactives show at the highest dose activity, negative = toxicity, hits mostly cytotoxic;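 further: potency means the concentration at half of the fitted maximal effect; 0% = DMSO wells and -100% = cell-free medium wells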
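In this qHTS, HT-1080 cells depleted of IDH1 are exposed for 48 h at 37 °C to compound titrations. Toxicity is scored from CellTiter-Glo luminescence, with DMSO as full viability and medium alone as none.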
ELG1 DNA repair – ELG1-dependent DNA repair inhibition; 330,000 compounds, 2.3% hits; Potency, µM (highest dose often 46.1 µM), without a hit: at the highest dose activity change, negative = inhibition, usual class: inhibitors; AID 504467; HEK293T ELG1-luciferase reporter, luminescence, 16 h; DNA damage induced by 5-fluorouridine; further: potency means the concentration at half of the fitted maximal effect; nearly all actives have a fitted effect of over 55% in size
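Overnight (16 hr) co-exposure of 2,000 cells/well to 5-fluorouridine and compound at 37 °C preceded detection. Luciferase was quantified via ONE-Glo luminescence; loss of signal denotes inhibition.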
HT1080-NT tox – kills 2HG-producing HT-1080-NT fibrosarcoma cells; HT-1080-NT fibrosarcoma viability, CellTiter-Glo ATP luminescence, 48 h; Potency, µM (doses to about 46.1 µM), without a hit: top-dose activity, negative = less viability, most hits filed as cytotoxic; 360,000 compounds, 1.6% hits; AID 686970;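 further: NT is the 2HG producing partner of a matched IDH1 knockdown line; potency means the concentration at half of the fitted maximal effect; 0% = DMSO-treated cells and -100% = media-only wells without cells; nearly all actives have a fitted effect of over 55% in size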
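Read-out is CellTiter-Glo luminescence after 10 minutes at room temperature, following 48 hours' compound treatment of HT-1080-NT cells (750 cells/well, RPMI, 5% FBS, 37 degrees C).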
DT40 TDP1 CPT – DT40-hTDP1 cell growth loss with CPT; chicken DT40 Tdp1-/-;hTDP1 cells + 20 nM CPT, ATP luminescence, 48 h; Potency, µM (series often up to 46.2 µM), for the others: at the highest dose activity change, negative = growth inhibition, usual class: inhibitors; 420,000 compounds, 12% hits; AID 686979; further: potency means the concentration at half of the fitted maximal effect; nearly all actives have a fitted effect of over 55% in size
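Cell growth measured by CellTiter-Glo luminescence after a minimum 48 h, 37 C compound exposure with 20 nM CPT in Tdp1-knockout DT40 cells stably expressing hTDP1, seeded 400/well; qHTS titration format.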
IL1B secr inh – inflammasome signaling inhibition, IL-1 beta readout. THP-1 LPS/ATP IL-1B secretion, AlphaLISA, 16 h; hits give low values. activity change, % at 57.5 µM. 360,000 compounds, 4.7% hits. AID 743279; in the data active means activity change below about -50%; inconclusive means mostly about -30% to -49%
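THP-1 cells pretreated 1 hr with compounds (up to 57.5 uM final), then stimulated with LPS (250 ng/mL final) plus ATP (1.25 mM final); secreted IL-1B measured by AlphaLISA after 16 hr, decreased signal indicating inhibition.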
DT40 TDP1 no CPT – qHTS for Inhibitors of human tyrosyl-DNA phosphodiesterase 1 (TDP1): qHTS in cells in absence of CPT; DT40 Tdp1-/- hTDP1 cells, no CPT, ATP luminescence, 48 h; Potency, µM (titrated, usually from 46.2 µM), for the others: top-dose activity change, negative = growth inhibition, usual class: inhibitors; 420,000 compounds, 15% hits; AID 686978, 2013; further: potency means the concentration at half of the fitted maximal effect; nearly all actives have a fitted effect of over 55% in size
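Compound effects on proliferation are scored in DT40 Tdp1-/-;hTDP1 cells in the absence of CPT. ATP levels (CellTiter-Glo luminescence) are recorded after a ≥48 hr, 37 °C incubation.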
* marks the source's active call; other numbers are inactive results. Unless noted, the call rests on the fitted dose curve; in most records, active means well fitted curve in the direction sought with a large enough effect; inconclusive means small, poorly fitted or top-dose-only effect, or another doubt; inactive means no such curve, though single readings can be large; an effect the other way counts as inactive or inconclusive. Unless noted, on the % scale 0 is the no-effect control and ±100 the full control effect.

`C=C1C(=O)OC2CC1C(O)CC(C)=CCCC(C)=CC(O)CC2C` (stereo unspecified) gave HT1080 IDH1KD tx 7.3µM*, HT1080-NT tox 15µM*, DT40 TDP1 CPT 2.9µM*, IL1B secr inh -103* and DT40 TDP1 no CPT 3.3µM*.
For COc1cc2c(=O)[nH]c3cc([N+](=O)[O-])ccc3c2cc1[N+](=O)[O-] the results were HT1080 IDH1KD tx 2%, HT1080-NT tox 3%, DT40 TDP1 CPT 8.2µM*, IL1B secr inh 5 and DT40 TDP1 no CPT 6.5µM*.
For CC1(C(=O)OCC(=O)Nc2nnc(-c3ccccc3)o2)CC1(Cl)Cl (stereo unspecified) the results were HT1080 IDH1KD tx -13%, ELG1 DNA repair 9%, HT1080-NT tox -12%, DT40 TDP1 CPT inconclusive, IL1B secr inh 47 and DT40 TDP1 no CPT inconclusive.
For CCOC(=O)c1cnc(Nc2ccc(OCC)cc2)nc1C the results were HT1080 IDH1KD tx 23%, ELG1 DNA repair inconclusive, HT1080-NT tox 7%, DT40 TDP1 CPT -2%, IL1B secr inh -4 and DT40 TDP1 no CPT -11%.
Screening CC(C)CC(N)c1csc(NC(=O)C(c2ccccc2)c2ccccc2)n1 (stereo unspecified) returned HT1080 IDH1KD tx 2.9µM*, HT1080-NT tox 7.3µM*, DT40 TDP1 CPT 18µM*, IL1B secr inh -28 and DT40 TDP1 no CPT 6.5µM*.
`Cc1ccc(S(=O)(=O)CCN2CCC(n3cccc3)CC2)cc1` gave HT1080 IDH1KD tx -4%, ELG1 DNA repair 5%, HT1080-NT tox -2%, DT40 TDP1 CPT 10%, IL1B secr inh -59* and DT40 TDP1 no CPT -11%.
Screening CN(C)CCCNC(=O)c1cc(C(=O)c2cccc(Cl)c2Cl)c[nH]1 returned HT1080 IDH1KD tx -26%, ELG1 DNA repair 2%, HT1080-NT tox -23%, DT40 TDP1 CPT 8%, IL1B secr inh -58* and DT40 TDP1 no CPT inconclusive.
Screening Cc1cc(C)c2cc(CN(CCO)Cc3nnnn3Cc3ccccc3)c(=O)[nH]c2c1 returned HT1080 IDH1KD tx -11%, ELG1 DNA repair -16%, HT1080-NT tox -8%, DT40 TDP1 CPT inconclusive, IL1B secr inh -4 and DT40 TDP1 no CPT -30%.
Screening O=C(C1=C[C@H](C2CCCCC2)C[C@H](OCCCCO)O1)N1CCN(Cc2ccc3c(c2)OCO3)CC1 returned HT1080 IDH1KD tx -5%, ELG1 DNA repair inconclusive, HT1080-NT tox -3%, DT40 TDP1 CPT 12µM*, IL1B secr inh inconclusive and DT40 TDP1 no CPT 18µM*.
COc1ccc(OC)c(C(=O)c2oc3ccccc3c2NC(C)=O)c1 was read as HT1080 IDH1KD tx -28%, ELG1 DNA repair inconclusive, HT1080-NT tox -19%, DT40 TDP1 CPT 23µM*, IL1B secr inh -8 and DT40 TDP1 no CPT 16µM*.
Screening Cc1ccc(S(=O)(=O)N2CCOCC2)cc1C(=O)Nc1nc(-c2ccccn2)cs1 returned HT1080 IDH1KD tx -27%, ELG1 DNA repair inconclusive, HT1080-NT tox -12%, DT40 TDP1 CPT 5.2µM*, IL1B secr inh 0 and DT40 TDP1 no CPT 4.1µM*.
Screening O=C(CNC(=O)c1ccccc1F)N/N=C/c1cc(Br)ccc1OCc1ccccc1 returned HT1080 IDH1KD tx -7%, ELG1 DNA repair 8.2µM*, HT1080-NT tox -3%, DT40 TDP1 CPT inconclusive, IL1B secr inh inconclusive and DT40 TDP1 no CPT 23µM*.
CCCC1=NN(c2ccc([N+](=O)[O-])cc2)C(=O)/C1=C\N(C)C was read as HT1080 IDH1KD tx -22%, ELG1 DNA repair inconclusive, HT1080-NT tox -20%, DT40 TDP1 CPT -23%, IL1B secr inh 0 and DT40 TDP1 no CPT -20%.
For COCOCCn1cc(CN2CCS(=O)(=O)N(Cc3ccc(-c4ccc(C)cc4)cc3)C(C)C2=O)nn1 (stereo unspecified) the results were HT1080 IDH1KD tx -13%, HT1080-NT tox -12%, DT40 TDP1 CPT inconclusive, IL1B secr inh 32 and DT40 TDP1 no CPT 15µM*.
For COc1ccc(C2/C=C\CC(OCc3ccccc3)CC(=O)N2Cc2cccc(F)c2)cc1 (stereo unspecified) the results were HT1080 IDH1KD tx inconclusive, ELG1 DNA repair 21µM*, HT1080-NT tox -29%, DT40 TDP1 CPT 18µM*, IL1B secr inh -18 and DT40 TDP1 no CPT 21µM*.
`Cc1ccc(Nc2nc(C)c(NC(=O)c3ccc(C)cc3)c(Nc3ccc(C)cc3)n2)cc1` gave DT40 TDP1 CPT 6.5µM* and DT40 TDP1 no CPT 4.6µM*.
COc1cc(Cl)ccc1OCc1cc(C(=O)N(C)C2CC(C)(C)NC(C)(C)C2)no1 was read as HT1080 IDH1KD tx -7%, ELG1 DNA repair 6%, HT1080-NT tox -10%, DT40 TDP1 CPT -13%, IL1B secr inh 15 and DT40 TDP1 no CPT inconclusive.
`Cc1nc2ccccc2c2c(N)c3ccccc3n12` gave HT1080 IDH1KD tx -9%, ELG1 DNA repair 26µM*, HT1080-NT tox inconclusive, DT40 TDP1 CPT inconclusive, IL1B secr inh 0 and DT40 TDP1 no CPT 21µM*.
Cc1cccc(NC(=O)Cn2c(=O)n3nc(CCn4nc(C)cc4C)nc3c3ccccc32)c1 was read as HT1080 IDH1KD tx -3%, ELG1 DNA repair 3%, HT1080-NT tox 10%, DT40 TDP1 CPT 18µM*, IL1B secr inh 6 and DT40 TDP1 no CPT 13µM*.
CN(Cc1ccccc1)Cc1nc2c(c(=O)n(C)c(=O)n2C)n1Cc1ccc(Cl)cc1 was read as HT1080 IDH1KD tx -4%, ELG1 DNA repair -17%, HT1080-NT tox 1%, DT40 TDP1 CPT inconclusive, IL1B secr inh 8 and DT40 TDP1 no CPT inconclusive.
`O=C1[C@H](Cc2ccccc2)NC/C=C\C[C@@H](c2ccc(Cl)cc2)N1Cc1ccccc1` gave DT40 TDP1 CPT 13µM* and DT40 TDP1 no CPT 11µM*.
O=c1cc(-c2ccccc2)[nH]n1-c1ccc([N+](=O)[O-])cc1 was read as HT1080 IDH1KD tx 13µM*, ELG1 DNA repair inconclusive, HT1080-NT tox inconclusive, DT40 TDP1 CPT 18µM*, IL1B secr inh -64* and DT40 TDP1 no CPT inconclusive.
Screening CCCCC(=O)OC1=C(C(=O)c2ccccc2)N(C)S(=O)(=O)c2ccccc21 returned DT40 TDP1 CPT inconclusive and DT40 TDP1 no CPT 23µM*.
